Reference: PubChem BioAssay (EPA / NIEHS)
Results filed as inconclusive are left out. Calls of active or inactive are those of the source. Rule for the calls: active = hit-call score of the fitted dose curve at least 0.9, where 1 is the maximum; inconclusive = response in the unintended direction; inactive = score below 0.9.

biological target: Peroxisome proliferator-activated receptor gamma (Homo sapiens) (UniProt P37231); assay: NVS_NR_hPPARg: NovaScreen (NVS) Nuclear Receptor Binding Assay for human Peroxisome Proliferator-activated Receptor gamma (PPARg) (AID 2283370)
Outline: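 FP read-out, 2 h post-dose, cell-free extracted receptor protein. Signal loss vs DMSO negative control = binding activity. Single-conc duplicate HTS at 25 uM; concentration-response follow-up for actives.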

Peroxisome proliferator-activated receptor gamma (Homo sapiens), sequence (P37231 whole entry, looked up): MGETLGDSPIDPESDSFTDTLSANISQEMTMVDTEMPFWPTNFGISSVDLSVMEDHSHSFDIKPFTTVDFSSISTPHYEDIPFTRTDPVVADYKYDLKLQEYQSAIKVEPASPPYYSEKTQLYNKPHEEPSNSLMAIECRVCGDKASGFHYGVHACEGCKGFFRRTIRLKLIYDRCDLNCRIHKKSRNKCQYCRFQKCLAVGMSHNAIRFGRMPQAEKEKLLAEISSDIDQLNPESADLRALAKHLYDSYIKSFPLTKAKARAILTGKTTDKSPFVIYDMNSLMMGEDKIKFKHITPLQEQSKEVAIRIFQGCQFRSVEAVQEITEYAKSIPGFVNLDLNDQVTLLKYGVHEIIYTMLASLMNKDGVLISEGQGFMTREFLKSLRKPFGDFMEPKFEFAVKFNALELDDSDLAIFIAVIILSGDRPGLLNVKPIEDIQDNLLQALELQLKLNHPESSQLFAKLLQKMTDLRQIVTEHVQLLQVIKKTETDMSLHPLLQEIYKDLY

Question: `CCC[CH2][Sn]([CH2]CCC)([CH2]CCC)[CH2]CCC` was tested. Which outcome did it give?
Answer: inactive

Question: How did the outcome turn out when `COc1ccccc1N` was run?
Answer: inactive

Question: `O=[N+]([O-])c1ccccc1O` was tested. Which outcome did it give?
Answer: inactive

Question: `CCC[CH2][Sn]([Cl])([Cl])[CH2]CCC` was tested. Which outcome did it give?
Answer: inactive

Question: With `Cc1cc(Cl)ccc1OC(C)C(=O)O` (configuration not stated) as the compound, how does the outcome read?
Answer: inactive

biological target: human Dopamine Transporter (DAT), SLC6A3 (gene 6531) (UniProt Q01959); assay: NVS_TR_hDAT: NovaScreen (NVS) Transporter Assay for human Dopamine Transporter (DAT) (AID 2283374);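 note: activity means loss of bound radioligand signal relative to DMSO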
Outline: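 Duplicate single-point screening at 25 uM preceded concentration-series follow-up of actives. Binding was measured by competitive displacement of a radioligand from DAT protein, filter-counted by scintillation 1 h after dosing. Decrease relative to DMSO taken as activity.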

human Dopamine Transporter (DAT), SLC6A3 (gene 6531), sequence (Q01959 whole entry, looked up): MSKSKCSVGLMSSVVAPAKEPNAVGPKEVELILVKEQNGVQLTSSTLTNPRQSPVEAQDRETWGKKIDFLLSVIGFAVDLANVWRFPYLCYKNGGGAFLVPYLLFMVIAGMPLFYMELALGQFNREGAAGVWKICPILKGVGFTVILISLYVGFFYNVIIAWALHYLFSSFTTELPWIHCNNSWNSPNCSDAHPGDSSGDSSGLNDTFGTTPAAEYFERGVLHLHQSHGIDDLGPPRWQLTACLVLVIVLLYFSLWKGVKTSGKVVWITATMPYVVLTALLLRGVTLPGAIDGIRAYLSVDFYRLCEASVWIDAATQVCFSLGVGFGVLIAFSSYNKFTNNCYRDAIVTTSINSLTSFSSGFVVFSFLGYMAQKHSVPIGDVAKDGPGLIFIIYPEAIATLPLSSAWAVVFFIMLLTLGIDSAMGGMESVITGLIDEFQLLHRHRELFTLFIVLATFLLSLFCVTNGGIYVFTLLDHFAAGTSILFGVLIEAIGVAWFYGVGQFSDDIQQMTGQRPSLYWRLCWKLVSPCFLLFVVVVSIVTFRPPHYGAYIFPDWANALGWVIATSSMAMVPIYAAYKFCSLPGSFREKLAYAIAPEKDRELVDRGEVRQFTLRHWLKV

Question: `CCCCCCCCCCCCc1cccc(S(=O)(=O)O)c1` was tested. Which AC50 did it give?
Answer: 32.9 µM (active)

Question: For `CC(C)=CC1C(C(=O)OCc2cccc(Oc3ccccc3)c2)C1(C)C` (configuration not stated), which AC50 is on record?
Answer: 17.2 µM (active)

Question: `Cc1ccc(OP(=O)(Oc2ccc(C)cc2C)Oc2ccc(C)cc2C)c(C)c1` was tested. Which AC50 did it give?
Answer: 17.4 µM (active)

biological target: rat Serotonin Transporter (SERT), Slc6a4 (gene 25553) (UniProt P31652); assay: NVS_TR_rSERT: NovaScreen (NVS) Transporter Assay for rat Serotonin Transporter (SERT) (AID 2283375)
Method: NVS_TR_rSERT is a biochemical, single-readout assay that uses extracted gene-proteins from Rat forebrain membranes in a tissue-based cell-free assay. Measurements were taken 1 hour after chemical dosing in a 96-well plate.NVS_TR_rSERT is one of one assay component(s) measured or calculated from the NVS_TR_rSERT assay. It is designed to make measurements of radioligand binding, a form of binding reporter, as detected with scintillation counting signals by Filter-based radiodetection technology.Data from the assay component NVS_TR_rSERT was analyzed into 1 assay endpoint. This assay endpoint, NVS_TR_rSERT, was analyzed in the positive analysis fitting direction relative to DMSO as the negative control and baseline of activity. Using a type of binding reporter, loss-of-signal activity can be used to understand changes in the binding as they relate to the gene Slc6a4. Furthermore, this assay endpoint can be referred to as a primary readout, because the performed assay has only produced 1 assay endpoint. To generalize the intended target to other relatable targets, this assay endpoint is annotated to the transporter intended target family, where the subfamily is neurotransmitter transporter.
Binding assays used specific radioligands (tritiated, iodinated) with non-radioactive competitive displacement ligands in agonist or antagonist protocols (as indicated) and various reference compounds and inhibitors to titrate specific binding to receptors and transporters. Most enzyme assays (CYPs, kinases, phosphatases, proteases, HDACs) used recombinant protein and specific substrates (fluorescence mostly, some colorimetric and radioactive) and inhibitors, followed by a biochemical separation of substrate and product. All assays for the biochemical HTS were initially run in duplicate at a single concentration (10 uM for CYP450 assays and 25 uM for all others). […] Each assay was run with positive and negative controls, and concurrent controls on every plate. The follow-up (secondary) screen tested active chemical-pairs in concentration series, as well as a few additional assays not tested in the primary screen, some selected negative inactives, and several cases re-run in the concentration series for confirmatory purposes.

rat Serotonin Transporter (SERT), Slc6a4 (gene 25553), sequence (P31652 whole entry, looked up): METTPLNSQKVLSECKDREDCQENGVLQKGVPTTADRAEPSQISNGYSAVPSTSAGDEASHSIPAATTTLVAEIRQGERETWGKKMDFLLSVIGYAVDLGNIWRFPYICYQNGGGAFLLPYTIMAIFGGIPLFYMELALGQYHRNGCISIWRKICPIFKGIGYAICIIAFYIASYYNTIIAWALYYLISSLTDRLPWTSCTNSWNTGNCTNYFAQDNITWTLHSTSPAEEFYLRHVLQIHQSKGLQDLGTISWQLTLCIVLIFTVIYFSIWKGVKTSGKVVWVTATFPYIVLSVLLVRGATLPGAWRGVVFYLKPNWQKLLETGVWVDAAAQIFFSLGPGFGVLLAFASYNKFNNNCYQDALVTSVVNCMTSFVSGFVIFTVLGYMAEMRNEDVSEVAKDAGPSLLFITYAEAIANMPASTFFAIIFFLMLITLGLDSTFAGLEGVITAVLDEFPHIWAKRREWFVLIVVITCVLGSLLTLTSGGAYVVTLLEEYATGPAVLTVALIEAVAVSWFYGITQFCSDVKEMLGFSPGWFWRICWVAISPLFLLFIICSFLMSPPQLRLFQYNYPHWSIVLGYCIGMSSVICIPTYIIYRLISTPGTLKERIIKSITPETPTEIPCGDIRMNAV

Question: Which AC50 does the source give for `Cc1ccc(CCl)cc1` here?
Answer: 16.6 µM (active)

Question: Which outcome does the source give for `Nc1nc(N)nc(Cl)n1` here?
Answer: inactive

Question: For `N#Cc1ccccc1N`, which AC50 is on record?
Answer: 17.6 µM (active)

Question: For `O=[N+]([O-])c1cccc2ccccc12`, which AC50 is on record?
Answer: 9.17 µM (active)
